# Test results as given in PubChem BioAssay (NCATS).
# The list shows a part of the results. Where a call stands in place of a potency, no number is given. Inconclusive results are not listed. Calls of active or inactive are those of the source. Calls come from the whole dose curve; as a rule, active = well fitted curve in the direction sought with a large enough effect; inconclusive = small, poorly fitted or top-dose-only effect, or another doubt; inactive = no such curve, though single readings can be large; an effect the other way counts as inactive or inconclusive.
# Test system: not listed separately
# Test: qHTS for small molecule inhibitors of Yes1 kinase: Counter Assay (AID 686950);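 note: no kinase present so only ADP-Glo detection of a fixed ADP amount is tested; luminescence from ADP-Glo reporting ADP in a fixed ATP and ADP mixture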
# Conditions: series mostly up to 76.9 µM
# In short: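 Measuring interference with ADP-Glo, the assay ran 60 min at room temperature on an ATP/ADP mix lacking enzyme. Values were normalized to ATP-plus-ADP (maximum) and ATP-only (minimum) DMSO controls.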
row,Compound,outcome
1,O=C(Nc1n[nH]c2nnc(-c3cccnc3)cc12)C1CC1,inactive
2,OCCCNc1nccc(-c2c(-c3ccc(F)cc3)nn3cc(C(F)(F)F)ccc23)n1,inactive
3,CCCN1CCC=C(c2ccc(Nc3nc(Nc4ccccc4C(N)=O)c4cc[nH]c4n3)c(C)c2)C1,inactive
4,COc1ccc2ncn(-c3cc(OC(C)c4ccccc4Cl)c(C(N)=O)s3)c2c1 (stereo not given),inactive
5,NC(=O)c1sc(-n2cnc3ccc(C(F)(F)F)cc32)cc1OCc1ccccc1Br,inactive
6,Cc1cccc(Oc2nccc(-c3c(-c4ccc(F)cc4)ncn3C3CCNCC3)n2)c1C,inactive
7,Fc1ccc(-c2ncn(C3CCNCC3)c2-c2ccnc(Oc3ccc4c(c3)OCO4)n2)cc1,inactive
8,c1cc(-c2cnn3nc(N4CCOCC4)ccc23)nc(NC2CC2)n1,inactive
9,COc1ccc2nc3c4nc5ccc(OC)cc5c4c4c(=O)[nH]c(=O)c4c3c2c1,inactive
10,CCCN1CCCC(c2ccc(Nc3nc(Nc4cc(F)ccc4C(N)=O)c4cc[nH]c4n3)c(OC)c2)C1 (stereo not given),inactive
11,Fc1cccc(COc2ccc(Nc3ncnc4cc(-c5ccc[nH]5)sc34)cc2Cl)c1,inactive
12,O=C1NC(=O)C(c2cccc([N+](=O)[O-])c2)=C1Nc1cc(Cl)c(O)c(Cl)c1,inactive
13,CC(C)(C)c1ccc(Oc2nccc(-c3c(-c4ccc(F)cc4)ncn3C3CCNCC3)n2)cc1,inactive
14,Cc1ccc2[nH]c(O)c(N=Nc3ccc(S(N)(=O)=O)cc3)c2c1,inactive
15,Fc1ccc(-c2ncn(C3CCNCC3)c2-c2ccnc(Oc3cccc(F)c3)n2)cc1,inactive
16,O=S(=O)(CCNCc1ccc(-c2ccc3ncnc(Nc4ccc(OCc5cccc(F)c5)c(Cl)c4)c3c2)o1)c1ccccc1,inactive
17,COc1cc(N2CCN(C(C)C)CC2)ccc1Nc1nc(Nc2cccc3ncccc23)c2cc[nH]c2n1,inactive
18,CCCN1CCC(Oc2cc(Nc3nc(Nc4cccc(F)c4C(N)=O)c4cc[nH]c4n3)c(OC)cc2Cl)CC1,inactive
19,Cc1cccc2c(N=Nc3ccc(S(N)(=O)=O)cc3)c(O)[nH]c12,inactive
20,COc1cc2c(cc1Nc1nc(Nc3ccsc3C(N)=O)c3cc[nH]c3n1)N(C(=O)CN(C)C)CCC2(C)C,inactive
21,COc1ccccc1Oc1nccc(-c2c(-c3ccc(F)cc3)ncn2C2CCNCC2)n1,inactive
22,CC1=C(C(=O)Nc2ccc3[nH]ncc3c2)C(c2ccc(F)cc2)N=C(c2ccc(C(F)(F)F)nc2)N1 (stereo not given),inactive

# Target: Phosphoglycerate kinase, glycosomal (Trypanosoma brucei brucei) (UniProt P07378)
# Test: qHTS for inhibitors of Phosphogylcerate Kinase: Hit Validation Screen (AID 686980); note: potency is the fitted concentration of half-maximal effect; nearly all actives have a fitted effect of over 65% in size
# Conditions: TbPGK coupled GAPDH assay, Kinase-Glo luminescence
# In short: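 Recombinant glycosomal PGK reaction used 1,3-bisphosphoglycerate generated in-well by GAPDH (100nM final) in 100mM TEA pH 7.6, 5mM MgCl2, 0.01% Tween-20. After 60 minutes at room temperature, ATP was read by Kinase-Glo Plus luminescence end-point.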
# Sequence of Phosphoglycerate kinase, glycosomal (Trypanosoma brucei brucei) (P07378 whole entry, looked up): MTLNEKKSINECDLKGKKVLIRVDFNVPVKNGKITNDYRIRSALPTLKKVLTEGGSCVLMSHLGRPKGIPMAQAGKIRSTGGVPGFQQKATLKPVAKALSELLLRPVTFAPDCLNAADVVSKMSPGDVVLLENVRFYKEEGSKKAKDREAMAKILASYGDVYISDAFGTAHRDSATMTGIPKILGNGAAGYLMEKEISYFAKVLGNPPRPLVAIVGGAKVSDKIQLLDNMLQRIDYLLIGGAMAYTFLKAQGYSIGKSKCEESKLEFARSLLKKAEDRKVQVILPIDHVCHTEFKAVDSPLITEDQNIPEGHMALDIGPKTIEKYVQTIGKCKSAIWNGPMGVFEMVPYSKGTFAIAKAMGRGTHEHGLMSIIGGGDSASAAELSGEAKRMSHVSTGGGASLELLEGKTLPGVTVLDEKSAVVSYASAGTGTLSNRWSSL
row,Compound,Potency
1,O=C1/C(=C/c2cccs2)CCc2ccccc21,14.6 µM (active)
2,Cc1nonc1C(=O)N/N=C/c1ccc(O)cc1,5.8 µM (active)
3,COCCCn1c(Cc2csc(Nc3cccc(Cl)c3)n2)nnc1SCC(=O)OC1CCCCC1,9.19 µM (active)
